In PubChem BioAssay (Tox21) one finds Potency and outcome data, which are given here for 7 molecules.

SMILES strings stand for the structures. Unmarked numbers belong to inactive results. Records with an inconclusive call do not appear. The source made the active and inactive calls. Unless noted, calls come from the whole dose curve.

Assay [1] is described as follows: Nuclear factor erythroid 2-related factor 2/antioxidant responsive element (Nrf2/ARE) small molecule agonists: qHTS cell viability counter screen in human keratinocytes (AID 1919968; active = well fitted curve in the direction sought with a large enough effect in the repeat runs; an effect the other way counts as inactive or inconclusive; note: nearly all actives have a fitted effect of over 55% in size; note: potency is the fitted concentration of half-maximal effect). In outline: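 In human HaCaT keratinocytes stably expressing an ARE-driven luciferase, compound exposure lasted 23 h at 37 C under 5% CO2. Viable cells are quantified with a protease-based fluorogenic reagent (CellTiter-Fluor) read 1 h after addition.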
A general note: In qHTS, concentration-response curves come from the screen itself.

Assay [2] can be described thus: Nuclear factor erythroid 2-related factor 2/antioxidant responsive element (Nrf2/ARE) small molecule agonists: luciferase reporter gene qHTS assay in human keratinocytes (AID 1919969). Note: nearly all actives have a fitted effect of over 35% in size. Note: potency is the fitted concentration of half-maximal effect.
The target of assay [3] is Gonadotropin-releasing hormone receptor (Homo sapiens) (UniProt P30968). The experiment in a line: Human gonadotropin-releasing hormone receptor (GnRHR) small molecule agonists, calcium flux assay in GnRHR-HEK293 cells (AID 1920063). Note: nearly all actives have a fitted effect of over 35% in size. The method in brief: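 Intracellular calcium rise is the read-out: engineered human GnRHR HEK293 cells, dye-loaded, are exposed to DMSO-dissolved compounds and fluorescence at Ex/Em 480/540 is tracked for 3 min.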
A general note: Calcium assays in cells follow changes in intracellular calcium, usually with a dye or a luminescent sensor.

Assay [4] addresses KiSS-1 receptor (Homo sapiens) (UniProt Q969F8). Put plainly: Human kisspeptin (KISS1R) small molecule agonists, calcium flux assay in KISS1R-HEK293 cells (AID 1920064; active = well fitted curve in the direction sought with a large enough effect in the repeat runs; an effect the other way counts as inactive or inconclusive). In outline: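 Concentration-response testing used 15 concentrations in triplicate on human KISS1R-expressing HEK293 cells. Calcium-dependent fluorescence (Ex/Em 480/540) was followed kinetically for 3 min after compound transfer.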

The nature of assay [5]: G protein-coupled receptor (GPCR) small molecule agonists, calcium flux assay: HEK293 wild type cell line counter screen (AID 1920065). The method in brief:
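Fluorescence intensity signals activation. After overnight (18 h) culture and a 1 h calcium dye load at 37 C, compounds are added by pin tool and the plate read at 480/540 nm for 3 min in 1 s steps.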

Assay [6] in a line: p53 small molecule agonists, cell-based qHTS assay with human liver microsomes (AID 1963577).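 Note: p53 response element beta-lactamase reporter cells with liver microsomes plus NADPH.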 In outline:
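Steps: plate p53RE-bla cells, incubate 5 h at 37 C; add compound in DMSO; add microsomes (0.5 mg/mL final) and NADPH (0.5 mg/mL final); incubate 16 h at 37 C; add LiveBLAzer, 2 h RT; read fluorescence.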

Assay [7] can be described thus: p53 small molecule agonists, cell-based qHTS assay with rat liver microsomes (AID 1963578). The method in brief: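 Metabolic activation is supplied by rat liver microsomes with NADPH (each 0.5 mg/mL final). p53RE-bla cells incubate with compound 16 h at 37 C; reporter activity is measured by LiveBLAzer fluorescence.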
Assay [8] in a line: p53 small molecule agonists, cell-based qHTS assay with human liver microsomes: qHTS cell viability counter screen (AID 1963579). Note: nearly all actives have a fitted effect of over 45% in size. Note: potency is the fitted concentration of half-maximal effect. The method in brief: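 After the 460/530 nm beta-lactamase read, CellTiter-Glo was added to the same wells and luminescence measured after 30 min at room temperature, giving viability of p53RE-bla cells treated 16 h with compounds plus microsomes and NADPH.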

Assay [9] in a line: p53 small molecule agonists, cell-based qHTS assay: qHTS cell viability counter screen (AID 1963581). Note: nearly all actives have a fitted effect of over 45% in size. In outline: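 Luminescence from CellTiter-Glo, reflecting ATP content, serves as the cytotoxicity measure; it is taken after the 2 h reporter substrate step in HCT-116 p53RE-bla cells dosed for 16 h at 37 C.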
Assay [10] deals with 5-hydroxytryptamine receptor 2A (Homo sapiens) (UniProt P28223). The experiment in a line: 5-hydroxytryptamine receptor 2A (HTR2A) small molecule antagonists, cell-based qHTS assay (AID 1963586). Note: nearly all actives have a fitted effect of over 45% in size. In outline:
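CHO cells stably expressing human HTR2A were plated for 18 h at 37 C, then loaded with calcium dye for 1 h. Compounds were preincubated 5 min at room temperature before DOI (4 nM solution) was added. Kinetic fluorescence was read for 3 min.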

For assay [11] the target is unchanged. Put plainly: 5-hydroxytryptamine receptor 2A (HTR2A) small molecule agonists, cell-based qHTS assay (AID 1963587). Note: nearly all actives have a fitted effect of over 30% in size. In outline: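 CHO cells stably expressing human HTR2A, plated 18 h, loaded with calcium dye 1 h at 37 C. Agonist mode: compounds added and intracellular calcium fluorescence recorded kinetically for 2 min at 1 sec intervals.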
The target in assay [12] is Muscarinic acetylcholine receptor M1 (Homo sapiens) (UniProt P11229). Put plainly: Cholinergic receptor muscarinic 1 (CHRM1) small molecule agonists, cell-based qHTS assay (AID 1963589). Note: nearly all actives have a fitted effect of over 35% in size. The method in brief: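 Fluorescent calcium dye reports M1 activation in stably transfected CHO cells. Compounds, 15 concentrations, added after 1 h dye loading at 37 C; kinetic reading at 1 sec intervals.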

Assay [13] is described as follows: cAMP Responsive Elements (CRE) small molecule agonists, cell-based qHTS assay (AID 1963590). The method in brief: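 Compound exposure lasted 3 h at 37 C/5% CO2 in CRE-bla HEK 293T cells grown in assay medium with 10% dialyzed FBS and 25 mM HEPES. Reporter signal came from LiveBLAzer B/G FRET substrate, 2 h, room temperature.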
Assay [14] can be described thus: cAMP Responsive Elements (CRE) small molecule antagonists, cell-based qHTS assay (AID 1963591; active = well fitted inhibition curve with a large enough effect in the signal ratio in the repeat runs, not every such curve was filed as active; the % refers to the signal ratio). In outline: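 Stimulation used NKH477 at a final 0.25 uM for 3 h in compound-treated CRE-bla HEK293T cells, seeded 18 h beforehand. Reporter activity was measured with LiveBLAzer B/G FRET substrate after 2 h at room temperature.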
In assay [15] the target is Beta-2 adrenergic receptor (Homo sapiens) (UniProt P07550). The experiment in a line: Adrenergic beta2 receptor (ADRB2) small molecule antagonists, cell-based qHTS assay (AID 1963592). Note: series mostly up to about 92 µM; nearly all actives have a fitted effect of over 50% in size. The method in brief:
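Assay format: CHO-ADRB2 cells, 18-20hr seeding at 37C/5% CO2, then compound plus 1nM isoproterenol agonist mix for 0.5hr RT. Homogeneous time-resolved fluorescence cAMP detection after 1hr, expressed as 665/615 nm ratio.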

In assay [16] the target is D(2) dopamine receptor (Homo sapiens) (UniProt P14416). The experiment in a line: Dopamine D2 receptor (DRD2) small molecule agonists, cell-based qHTS assay (AID 1963594). Note: nearly all actives have a fitted effect of over 35% in size. The method in brief: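 HEK293 cells stably expressing human DRD2, pre-treated with PDE inhibitor Ro20-1724 (0.1 mM final) and compound 10 min at room temperature, then stimulated with NKH477 (200nM […]) for 30 min. cAMP read by HTRF (665/620 nm).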

The target is the same in assay [17]. Put plainly: Dopamine D2 receptor (DRD2) small molecule antagonists, cell-based qHTS assay (AID 1963595; active = well fitted inhibition curve with a large enough effect in the signal ratio in the repeat runs, with a control signal flat; the % refers to the signal ratio). In outline: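 Human DRD2 antagonist qHTS measuring cAMP by HTRF. The cells are exposed to compound for 10 min, then to NKH477 (200 nM) and quinpirole (12 nM) for 30 min at RT, with Ro20-1724 (0.1 mM) present throughout.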
Assay [18] in a line: p53 small molecule agonists, cell-based qHTS assay (AID 1963582; active = well fitted activation curve with a large enough effect in the signal ratio in the repeat runs, not every such curve was filed as active; the % refers to the signal ratio). In outline: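 After plating, p53RE-bla cells sat 5 h in the incubator; compounds or DMSO vehicle were pinned in; a 16 h incubation at 37 C followed; FRET substrate was added and, 2 h later at RT, fluorescence was measured.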
The target in assay [19] is Muscarinic acetylcholine receptor M1 (Homo sapiens) (UniProt P11229). The experiment in a line: Cholinergic receptor muscarinic 1 (CHRM1) small molecule antagonists, cell-based qHTS assay (AID 1963588). Note: nearly all actives have a fitted effect of over 40% in size. The method in brief:
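Compounds were tested at 15 concentrations in three independent runs. Dye-loaded CHRM1-CHO cells were exposed 5 min at room temperature before stimulation by acetylcholine added at 50nM. Intracellular calcium was read kinetically on FDSS for 3 min.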

Assay [20] in a line: p53 small molecule agonists, cell-based qHTS assay with rat liver microsomes: qHTS cell viability counter screen (AID 1963580). Note: nearly all actives have a fitted effect of over 45% in size. In outline:
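Cytotoxicity counter screen: intracellular ATP measured by CellTiter-Glo luminescence in the same wells as the beta-lactamase reporter read, on HCT-116 p53RE-bla cells exposed 16 h at 37 C to compounds with rat liver microsomes and NADPH, each 0.5 mg/mL final.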

Chain of 5-hydroxytryptamine receptor 2A (Homo sapiens) (P28223 whole entry, looked up): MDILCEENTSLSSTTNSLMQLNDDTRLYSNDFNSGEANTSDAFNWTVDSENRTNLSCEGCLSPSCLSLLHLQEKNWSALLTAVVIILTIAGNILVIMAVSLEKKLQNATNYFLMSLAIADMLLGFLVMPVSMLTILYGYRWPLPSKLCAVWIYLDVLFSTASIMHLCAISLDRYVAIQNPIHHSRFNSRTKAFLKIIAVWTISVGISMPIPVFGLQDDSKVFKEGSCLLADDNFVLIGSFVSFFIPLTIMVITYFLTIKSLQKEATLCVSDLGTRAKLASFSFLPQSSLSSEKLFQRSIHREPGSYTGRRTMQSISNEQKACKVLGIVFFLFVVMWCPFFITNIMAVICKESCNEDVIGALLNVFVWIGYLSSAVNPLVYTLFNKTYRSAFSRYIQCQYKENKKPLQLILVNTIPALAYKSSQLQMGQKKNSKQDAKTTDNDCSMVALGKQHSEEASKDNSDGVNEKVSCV
Chain of D(2) dopamine receptor (Homo sapiens) (P14416 whole entry, looked up): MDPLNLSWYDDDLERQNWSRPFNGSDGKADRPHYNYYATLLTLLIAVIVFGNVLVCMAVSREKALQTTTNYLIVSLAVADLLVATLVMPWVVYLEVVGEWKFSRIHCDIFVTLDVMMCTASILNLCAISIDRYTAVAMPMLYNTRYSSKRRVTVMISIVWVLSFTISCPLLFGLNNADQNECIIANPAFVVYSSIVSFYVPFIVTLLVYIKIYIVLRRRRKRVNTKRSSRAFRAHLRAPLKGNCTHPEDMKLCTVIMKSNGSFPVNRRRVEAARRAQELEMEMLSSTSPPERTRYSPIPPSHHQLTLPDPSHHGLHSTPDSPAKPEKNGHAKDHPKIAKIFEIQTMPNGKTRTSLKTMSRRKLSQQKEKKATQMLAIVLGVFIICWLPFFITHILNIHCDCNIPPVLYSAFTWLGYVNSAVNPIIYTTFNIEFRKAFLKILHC
Chain of Gonadotropin-releasing hormone receptor (Homo sapiens) (P30968 whole entry, looked up): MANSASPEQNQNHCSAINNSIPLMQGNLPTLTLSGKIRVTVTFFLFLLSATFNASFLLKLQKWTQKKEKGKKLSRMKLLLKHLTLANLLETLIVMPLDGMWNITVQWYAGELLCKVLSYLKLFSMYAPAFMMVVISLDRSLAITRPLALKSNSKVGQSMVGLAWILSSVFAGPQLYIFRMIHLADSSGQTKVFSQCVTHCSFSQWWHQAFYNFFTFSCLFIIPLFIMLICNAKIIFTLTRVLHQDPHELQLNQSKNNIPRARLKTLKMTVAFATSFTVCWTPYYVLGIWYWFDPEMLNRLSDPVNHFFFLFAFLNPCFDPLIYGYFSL
Chain of KiSS-1 receptor (Homo sapiens) (Q969F8 whole entry, looked up): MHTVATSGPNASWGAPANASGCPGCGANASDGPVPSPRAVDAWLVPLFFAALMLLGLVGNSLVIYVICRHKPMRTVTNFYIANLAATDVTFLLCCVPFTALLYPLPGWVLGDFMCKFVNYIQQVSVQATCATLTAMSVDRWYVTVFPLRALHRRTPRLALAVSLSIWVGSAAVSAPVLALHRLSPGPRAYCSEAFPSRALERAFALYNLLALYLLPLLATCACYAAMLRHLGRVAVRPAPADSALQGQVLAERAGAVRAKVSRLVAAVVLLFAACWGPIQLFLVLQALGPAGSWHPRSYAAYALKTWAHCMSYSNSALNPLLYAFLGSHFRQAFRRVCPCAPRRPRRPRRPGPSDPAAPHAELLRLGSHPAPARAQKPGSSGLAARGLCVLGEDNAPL
Chain of Muscarinic acetylcholine receptor M1 (Homo sapiens) (P11229 whole entry, looked up): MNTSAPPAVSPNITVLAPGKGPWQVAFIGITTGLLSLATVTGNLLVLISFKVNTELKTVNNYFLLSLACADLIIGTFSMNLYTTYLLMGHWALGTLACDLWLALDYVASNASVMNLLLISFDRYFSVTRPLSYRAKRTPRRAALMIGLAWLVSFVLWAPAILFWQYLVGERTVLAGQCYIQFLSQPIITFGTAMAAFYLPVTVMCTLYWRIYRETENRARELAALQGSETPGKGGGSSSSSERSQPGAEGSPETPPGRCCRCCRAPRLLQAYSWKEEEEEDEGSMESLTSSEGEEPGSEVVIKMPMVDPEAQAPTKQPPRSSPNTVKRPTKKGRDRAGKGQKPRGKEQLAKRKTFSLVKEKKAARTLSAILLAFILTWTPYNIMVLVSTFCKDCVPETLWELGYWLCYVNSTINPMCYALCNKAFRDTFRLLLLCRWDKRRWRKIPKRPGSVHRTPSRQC
Chain of Beta-2 adrenergic receptor (Homo sapiens) (P07550 whole entry, looked up): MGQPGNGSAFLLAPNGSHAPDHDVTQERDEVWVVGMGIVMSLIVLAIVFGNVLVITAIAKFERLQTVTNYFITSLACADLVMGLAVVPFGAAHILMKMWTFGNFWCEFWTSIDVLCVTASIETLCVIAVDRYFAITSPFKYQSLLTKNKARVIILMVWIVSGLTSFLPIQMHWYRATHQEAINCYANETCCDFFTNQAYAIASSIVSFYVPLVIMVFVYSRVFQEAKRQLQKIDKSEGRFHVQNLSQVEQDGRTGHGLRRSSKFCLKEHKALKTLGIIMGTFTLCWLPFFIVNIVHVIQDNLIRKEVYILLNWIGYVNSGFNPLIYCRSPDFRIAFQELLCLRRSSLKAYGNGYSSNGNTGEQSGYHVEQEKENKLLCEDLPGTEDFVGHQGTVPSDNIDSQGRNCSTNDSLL

Consider `Cc1ccc(C=O)s1`, for which the Potency entry in [1], in [3], in assay [6], in [7], in assay [9] and in assay [10] was “inactive” in each case. For the same molecule, the Potency entry in assay [11], in assay [12], in assay [13], in assay [14], in assay [15] and in [16] was “inactive” throughout. Further, the Potency entry in [17] was “inactive”. Further, the Potency in assay [2] was 68.6 µM (active); in assay [8] it was 40.8 µM (active). For the same molecule, the result in assay [4] and in assay [5] was inactive.

Turning to `CCOC(=O)CC1(C)OCC(C)O1` (centres undefined), the Potency result in assay [1], in [2], in [3], in assay [6], in assay [7] and in [8] was “inactive” in each case. In addition, the Potency entry in assay [18], in assay [10], in assay [11], in assay [19], in [12] and in assay [13] was “inactive” each time. Moreover, the Potency result in [14], in assay [15], in assay [16] and in assay [17] was “inactive” throughout. Further, the result in assay [4] and in [5] was inactive.

Regarding `Cc1ccnc2ccccc12`, the Potency result in [1], in assay [3], in [6], in assay [7], in assay [20] and in [9] was “inactive” each time. The Potency entry in [18], in [10], in assay [11], in assay [19], in [12] and in [13] was “inactive” in each case. Besides, the Potency result in assay [14], in assay [15] and in assay [17] was “inactive” each time. In addition, the Potency in assay [2] is 68.4 µM (active). The outcome in assay [4] and in [5] was inactive.

With `Nc1ncnc(Nc2ccccc2)n1`, the Potency result in assay [1], in [2], in assay [3], in assay [6], in assay [7] and in [20] was “inactive” each time. In addition, the Potency entry in [9], in [18], in assay [10], in [11], in assay [19] and in [12] was “inactive” throughout. In addition, the Potency result in assay [13], in assay [14], in [15], in [16] and in assay [17] was “inactive” each time. Moreover, the outcome in assay [4] and in [5] was inactive.

Consider `N=C1C=CC(=C(c2ccc(N)cc2)c2ccc(N)cc2)C=C1`, for which the figures for the Potency in assay [1] and in assay [2] were 27.3 µM (active) and 61.1 µM (active), respectively. The Potency result in [3], in assay [6], in assay [7], in [8], in assay [9] and in [11] was “inactive” throughout. The Potency entry in assay [19] and in assay [12] was “inactive” throughout. Besides, the outcome in assay [4] and in assay [5] was inactive.

With `CCCCOCCOC(=O)CCCCCCCCC(=O)OCCOCCCC`, the Potency result in assay [1], in assay [2], in assay [3], in assay [6], in assay [7] and in assay [20] was “inactive” throughout. Further, the Potency result in assay [9], in assay [18], in assay [10], in assay [11], in [19] and in assay [12] was “inactive” in each case. The Potency entry in assay [13], in assay [14], in assay [15], in assay [16] and in assay [17] was “inactive” each time. In addition, the outcome in assay [4] and in [5] was inactive.

`BrC(Br)C(Br)Br`: the Potency result in [1], in assay [2], in [3], in assay [6], in assay [7] and in [8] was “inactive” each time. In addition, the Potency result in assay [18], in [10], in assay [11], in assay [19], in assay [13] and in assay [14] was “inactive” throughout. Also, the Potency result in [15] and in [17] was “inactive” each time. Moreover, the outcome in assay [4] and in [5] was inactive.
